Most compounds without a hit are left out; they make up all but 1.2% or so of the library.
TRPV1 PAM: enhances activation of the human vanilloid receptor TRPV1; TRPV1-expressing cells, Fluo-8 calcium influx, capsaicin EC20 potentiation; AID 540277; potentiation, % at 8.33 µM; 0.02% of 320,000 active; in the data active = potentiation above about 80%; inconclusive = between about 30% and that limit; also: 0% is about no effect
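Fluo-8 calcium influx in TRPV1-expressing cells, kinetic read (ex 480/em 520 nm). Compound added and read 3 min for agonist activity, followed by capsaicin at EC20 final and 2 min further read for enhancement.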
TRPV1 ag: agonists of human vanilloid receptor 1 (TRPV1); Q8NER1; TRPV1-expressing cells, Fluo-8 calcium influx, agonist mode; activation, % at 8.33 µM; 0.19% of 320,000 active; in the data active = activation above about 80%; inconclusive = between about 30% and that limit; also: 0% is about no effect
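Fluo-8 calcium influx in TRPV1-expressing cells, kinetic read (ex 480/em 520 nm). Compound added and read 3 min for agonist activity, followed by capsaicin at EC20 final and 2 min further read for enhancement.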
KCNH2 3.1 inh: inhibitors of human KCNH2 3.1 potassium channel isoform | activity change, % (tested at about 1.8 µM) | U2OS KCNH2 3.1, thallium flux FluxOr; stronger effect = lower value | 0.95% of 340,000 active;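 active = maximum activity change below -70%; inconclusive = maximum activity change from -70% to -50%; inactive = maximum activity change above -50%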;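 also: thallium influx rate constant from kinetic fluorescence after stimulation buffer; % is scaled to controls: 0 for no effect and ±100 for the full control effect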
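Steps: virus added to U2OS suspension (4 h, RT, dark); medium with 10% FBS added, cells plated, 37 C overnight; FluxOr/Red40 loading buffer 45 min RT; stimulation buffer, 2 min kinetic read; rate constant normalized.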
KCNH2 WT inh: blocks the wildtype human KCNH2 potassium channel | AID 720551 | activity change, % at 1.84 µM | Q12809 | 0.37% of 340,000 active | U2OS, BacMam KCNH2, thallium flux FluxOr; stronger effect = lower value;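 active = maximum activity change below -70%; inconclusive = maximum activity change between -70% and -50%; inactive = maximum activity change above -50%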; also: % is scaled to controls: 0 for no effect and ±100 for the full control effect
Target sequence (Q12809 whole entry, looked up): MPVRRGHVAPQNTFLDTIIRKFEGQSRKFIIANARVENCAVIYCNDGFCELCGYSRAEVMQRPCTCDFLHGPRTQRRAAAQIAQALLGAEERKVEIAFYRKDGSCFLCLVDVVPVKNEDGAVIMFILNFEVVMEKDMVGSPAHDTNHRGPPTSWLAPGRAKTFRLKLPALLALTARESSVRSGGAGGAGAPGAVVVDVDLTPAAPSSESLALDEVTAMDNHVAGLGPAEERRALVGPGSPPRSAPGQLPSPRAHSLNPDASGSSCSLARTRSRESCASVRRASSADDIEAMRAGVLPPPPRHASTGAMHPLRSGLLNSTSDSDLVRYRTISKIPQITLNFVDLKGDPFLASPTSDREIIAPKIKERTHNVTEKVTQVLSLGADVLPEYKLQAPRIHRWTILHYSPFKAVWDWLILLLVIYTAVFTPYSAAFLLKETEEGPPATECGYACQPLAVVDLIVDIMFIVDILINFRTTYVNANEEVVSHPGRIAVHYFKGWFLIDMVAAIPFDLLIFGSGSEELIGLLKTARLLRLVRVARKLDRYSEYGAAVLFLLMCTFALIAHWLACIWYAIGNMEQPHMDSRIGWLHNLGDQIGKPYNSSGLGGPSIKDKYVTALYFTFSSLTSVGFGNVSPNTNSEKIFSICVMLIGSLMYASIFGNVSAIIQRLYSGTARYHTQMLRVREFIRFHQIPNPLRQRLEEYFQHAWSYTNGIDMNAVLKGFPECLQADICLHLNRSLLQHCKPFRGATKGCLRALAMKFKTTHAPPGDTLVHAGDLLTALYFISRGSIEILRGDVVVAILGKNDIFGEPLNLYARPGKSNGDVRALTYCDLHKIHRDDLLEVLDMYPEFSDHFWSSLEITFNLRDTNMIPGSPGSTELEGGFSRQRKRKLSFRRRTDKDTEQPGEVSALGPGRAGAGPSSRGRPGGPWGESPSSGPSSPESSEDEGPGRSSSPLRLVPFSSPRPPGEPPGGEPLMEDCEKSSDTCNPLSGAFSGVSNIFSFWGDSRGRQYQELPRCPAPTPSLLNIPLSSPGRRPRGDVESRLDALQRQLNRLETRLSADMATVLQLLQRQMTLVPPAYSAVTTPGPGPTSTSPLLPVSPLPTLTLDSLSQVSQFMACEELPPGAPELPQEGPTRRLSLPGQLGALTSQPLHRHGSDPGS
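U2OS cells were transduced with wild-type KCNH2 virus (2.03 x 10^8 / mL) for 4 h at room temperature, then cultured overnight at 37 C. Thallium flux was read with FluxOr dye. Rate constants were normalized to DMSO controls.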
* marks the source's active call; other numbers are inactive results; i = inactive; ? = inconclusive; · = no result given.

SMILES	TRPV1 PAM	TRPV1 ag	KCNH2 3.1 inh	KCNH2 WT inh
C[C@H](CO)N1C[C@H](C)[C@@H](CN(C)S(=O)(=O)c2ccccc2F)Oc2ncc(Br)cc2C1=O	·	·	15	-11
COc1ccc(/C=C/C(=O)Nc2cccnc2Cl)cc1	-22	85*	20	20
O=c1c2ccccc2[nH]c(=S)n1CCCN1CCN(c2ccccc2F)CC1	-6	28	13	-70*
COc1ccc(N2CCN(CCCNC(=O)c3ccc(CS(=O)(=O)c4ccc(Cl)cc4)o3)CC2)cc1	27	1	-99*	-21
COc1ccc(NC(=O)C2CC2(Cl)Cl)cc1S(=O)(=O)N1CCCCC1 (stereo not drawn)	·	·	10	-2
CSCCC(NC(=O)c1ccc(Cl)c([N+](=O)[O-])c1)C(=O)N1CCN(C/C=C/c2ccccc2)CC1 (stereo not drawn)	-10	16	-97*	-42
CCC(C)c1ccccc1N1CC(C(=O)Nc2ccc(C)c(S(=O)(=O)N3CCOCC3)c2)CC1=O (stereo not drawn)	10	0	-73*	-16
COc1ccc(C(=O)NCc2nnc(SCC(=O)N3CCCCC3)o2)cc1	-8	1	-92*	-3
COc1ccccc1CNC(=O)CCC(=O)Nc1nnc(C)s1	2	0	-4	-298*
O=C(CSc1ccccc1F)NC(=O)c1ccccc1Br	·	·	12	3
Cc1cc(NC(=O)CCCN2C(=O)c3cccnc3C2=O)no1	?	-4	10	-8
Cc1ccc(C)c(N2CCN(C(=S)Nc3ccc4nc(N5CCOCC5)cc(C)c4c3)CC2)c1	-46	-1	-85*	-77*
CC(Sc1nnc(C2CC2)n1C1CC1)C(=O)Nc1cccc(S(=O)(=O)N2CCOCC2)c1 (stereo not drawn)	-1	-1	-1	-15
N#Cc1c(N2CCN(C(=O)c3ccccc3)CC2)nc(-c2ccccc2)c2c1CCCC2	-4	28	-9	0
O=C(CCCC(=O)N(c1ccc2c(c1)OCCO2)C(C(=O)NC1CCCCC1)c1ccc(F)cc1)Nc1ccccn1 (stereo not drawn)	-21	16	-76*	-4
Cc1ccc(C(=O)NCC(=O)OCc2nc3ccsc3c(=O)[nH]2)cc1C	·	·	8	-15
O=C(CC1CCCC1)N1CCCC(Nc2ccc(F)cc2)C1 (stereo not drawn)	-5	3	-96*	-10
CCCCCCCCC(=O)NC(NC(=S)N1CCOCC1)C(Cl)(Cl)Cl (stereo not drawn)	-7	83*	22	-30
CCCNC(=O)C(Cc1ccccc1F)NC(=O)c1ccc(C#N)cc1 (stereo not drawn)	-20	17	-99*	7
COc1ccc(CCN(C)c2ncnc3sccc23)cc1OC	0	1	4	-84*
CC1CCN(CCOCCOc2ccccc2-c2ccccc2)CC1	6	3	-29	30
NC(=O)c1ccc(NC(=O)CSc2nnc(C3CCCCC3)n2N)cc1	10	-4	-138*	7
C/C(=N\NC(=O)c1ccccc1-n1cccc1)C1CC1	0	0	-76*	-4
COc1ccc(CN(C)CC(=O)c2c(N)n(Cc3ccccc3)c(=O)n(C)c2=O)c(OC)c1	-15	-1	?	-7
CCN1/C(=C/C=C/c2oc3ccc(-c4ccccc4)cc3[n+]2CC)Oc2ccc(-c3ccccc3)cc21	?	105*	-160*	-96*
SMILES	TRPV1 PAM	TRPV1 ag	KCNH2 3.1 inh	KCNH2 WT inh
CCOC(=O)[C@H]1[C@H]2COc3ccccc3[C@@H]2N2C(=O)c3cc(OC)ccc3NC(=O)[C@@]12C	3	?	-10	5
OCC1(CCCc2ccccc2)CCN(C2CCSCC2)CC1	-13	3	1	26
Cc1ccc(-c2csc3nc[nH]c(=S)c23)cc1	-17	-3	-3	-9
CC(=O)c1ccc(N2CCN(C(=O)c3nn(Cc4ccccc4)c(=O)c4ccccc34)CC2)cc1	28	2	-86*	?
O=S(=O)(c1ccc(F)cc1)N1CCN(CC(O)COc2ccccc2F)CC1 (stereo not drawn)	-9	1	-3	-7
COc1ccc(CC(=O)NCc2ccc(F)cc2)cc1S(=O)(=O)N1CCOCC1	5	2	13	-5
Cc1cc(C)n(-c2ccc(C(=O)N3CCN(S(=O)(=O)c4ccc(Br)cc4Cl)CC3)cc2)n1	·	·	-12	0
C#CCNCCS(=O)(=O)N(Cc1ccc(Br)cc1)[C@@H](CC(C)C)C(=O)O	·	·	10	15
CSc1ccc(/C=N/NC(=O)c2ccc(C)c(C)c2)cc1	-2	82*	-15	-3
c1ccc(-c2nc3nonc3c3nc4ccccc4n23)cc1	8	-1	-80*	5
CCOC(=O)N1CCC(NC(=O)c2cc3sccc3n2CC)CC1	7	-2	-8	-10
Cc1c(C)n(C)c2ccc(C(=O)NCCCN3CCCC3)cc12	1	18	-97*	8
O=[N+]([O-])c1ccc(N2CCN(c3ccc(F)cc3)CC2)cc1	?	-3	-33	-1
Cn1nc(N)c2ncc(-c3ccc(Cl)cc3)nc21	·	·	4	10
CN(C)c1nc(NNC(=O)c2ccccc2)nc(N(C)C)n1	·	·	-10	-2
CCC(C)c1ccc(NC(=O)NCCN2CCCCC2)cc1 (stereo not drawn)	-1	-6	-94*	9
COCC1CCN(Cc2c(C(=O)N3CCOCC3)nc3c(C)cccn23)C1 (stereo not drawn)	·	·	1	0
COc1ccc(Cl)cc1NC(=O)NCC1CCN(Cc2cc(C)ccc2C)CC1	-10	2	-24	2
CCCCCCC(=O)Nc1ccc(Cl)cn1	-15	?	10	-5
Cc1nn2c(=O)cc(CSCC(=O)Nc3ccccc3F)nc2s1	2	-2	-142*	-17
COc1ccc(CCNC(=O)CCCOc2ccc(C)cc2)cc1OC	-43	?	10	1
CC(=O)Nc1ccc(S(=O)(=O)N(C)CC(=O)N(C)Cc2sccc2C)cc1	-2	2	3	-11
CN1CCN(c2ccc(NC(=O)c3ccc(-c4ccc(Br)cc4)o3)cc2)CC1	-2	13	-71*	33
Cc1nc(NCCc2ccccc2)c2oc3ccccc3c2n1	-9	82*	-1	5
CCOC(=O)CC/C(C)=N\N=C1\SC(CC(=O)O)C(=O)N1c1ccccc1 (stereo not drawn)	12	-2	8	2
Cc1c(C)n(C)c2ccc(C(=O)NCCCN3CCCCC3)cc12	15	-2	-8	-1
COCCCN1CCN(C2Cc3ccccc3Sc3ccc(Cl)cc32)CC1 (stereo not drawn)	-10	7	-86*	?
COc1cc2c(cc1OC)[C@@H](NC(=O)Cc1ccc(F)cc1)[C@H](OCc1ccccc1)C2	·	·	-131*	-16
